Test results: PubChem BioAssay (NCI)
About 83,000 compounds went through this panel and 20% of them were active in at least one assay; those are over-represented in the sample as a whole.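 Assay: single dose, 48 h. Readout: percent growth (0 = no net growth; negative = cell death). Active: <10.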 Unmarked numbers belong to inactive results. Calls of active or inactive are those of the source.

Tests used:
Experiment in all cases: NCI-60 one-dose screen, 48 h (100 = growth as untreated, 0 = no growth, -100 = all killed)
Settings in all cases: 10 µM unless noted
[1] = test system: HCT-15 colon
[2] = test system: HT29 colon
[3] = test system: SNB-75 CNS
[4] = test system: SNB-19 CNS
[5] = test system: U251 CNS
[6] = test system: PC-3 prostate
[7] = test system: SK-MEL-5 melanoma
[8] = test system: UACC-62 melanoma
[9] = test system: LOX IMVI melanoma
[10] = test system: SK-MEL-28 melanoma

SMILES | growth [1] | growth [2] | growth [3] | growth [4] | growth [5] | growth [6] | growth [7] | growth [8] | growth [9] | growth [10]
[2H]c1nc(=Nc2cc(NC(=O)C=C)c(N(C)CCN(C)C)cc2OC)[nH]c(-c2cn(C([2H])([2H])[2H])c3ccccc23)c1[2H] | 1.13% (active) | -3.69% (active) | 66.9% | 55.8% | 40.9% | 50.2% | 63.5% | -10.7% (active) | 39.2% | 37.5%
COc1cc(-c2nc3c(c(C)nc4c3nnn4-c3ccccc3)c(=O)o2)cc(OC)c1OC | 113% | 115% | 89.6% | 110% | 111% | 104% | 106% | 102% | 101% | 101%
NNC(=S)N1N=C(c2cc3ccccc3o2)CC1c1c[nH]c2ccccc12 (stereo not given) | 30.4% | 34.1% | 88.4% | 35.5% | 36% | 29.2% | 42.1% | 15.4% | 26% | 40.2%
O=C(c1ccccc1)c1ccccc1-c1ccccc1 | 17.8% | -25.8% (active) | 3.14% (active) | 34.7% | 25.4% | 41.4% | 25% | 34.5% | 31.6% | 50.1%
O=S(=O)(Cc1cccc2c(CS(=O)(=O)c3ccc(Cl)cc3)cccc12)c1ccc(Cl)cc1 | 92.8% | 93.7% | 88.1% | 104% | 104% | 92% | 92.3% | 98.3% | 94.1% | 107%
COC(=O)C1CC(=O)N(C(=O)Nc2ccc(Cl)cc2Cl)C1 (stereo not given) | 99% | 101% | 98.7% | 102% | 97.3% | 95.2% | 108% | 97.2% | 96.8% | 112%
O=C1C(=O)c2ccccc2C(O)=C1CCCc1ccc(Oc2ccccc2)cc1 | 74.1% | 113% | 71.2% | 62% | 36.1% | 37.5% | 55.1% | 36.5% | 38.9% | 74.8%
Cc1ccc2c(O)c(O)cc(NC(C)CCCN)c2n1 (stereo not given) | 116% | 47.7% | 108% | 87.7% | 25.7% | 89.2% | 95.7% | 113% | 31.2% | 131%
NC(CSC(c1ccccc1)(c1ccccc1)c1ccccc1)C(=O)NCC(=O)O (stereo not given) | 73.2% | 101% | 76.1% | 85.7% | 38.3% | 81.9% | 44.3% | 62.5% | 81.4% | 63.3%
COc1ccc(/C(=C(\c2ccccc2)[N+](=O)[O-])c2ccc(OCCN3CCCC3)cc2)cc1 | 6.54% (active) | 9.77% (active) | 76% | 87.8% | 74.1% | 69.4% | -78.2% (active) | 38.4% | -20.1% (active) | -10.3% (active)
CCCCn1c(Cc2ccc(OC)cc2)nc2cc(OC)c(OC)cc2c1=O | 93.4% | 101% | 87.5% | 84.7% | 87.8% | 91.8% | 36.6% | 59.6% | 90.2% | 90.6%
Oc1ccc(Br)cc1/C=N/NC(=S)NC12CC3CC(CC(C3)C1)C2 | 9.35% (active) | -16.7% (active) | 53.3% | 45.3% | 5.5% (active) | -19% (active) | 28.6% | 30.1% | -76% (active) | 51.2%
CCOC(=O)c1ccc2n1CCCc1cnc(NC(C)=O)nc1-2 | 107% | 106% | 85.5% | 99.7% | 102% | 93.1% | 100% | 93.9% | 99.7% | 99.2%
O=C(Nc1ccc(-n2cc(-c3ccncc3)c(-c3ccc(Cl)c(O)c3)n2)cc1)c1cc(C(F)(F)F)cc(C(F)(F)F)c1 | 27.8% | 11.1% | 12.2% | 72.5% | 54.3% | 72.1% | 55.8% | 68.5% | 53.1% | 45.9%
Cc1ccc([C@@H]2C[C@H](O)Cc3ccccc3N2)s1 | 94.1% | 117% | 98.4% | 120% | 99.6% | 92% | 105% | 117% | 101% | 116%
CCCCCCCCCCCCCCCCNC(=O)Nc1ccc(C)c(NC(=O)NCCCCCCCCCCCCCCCC)c1 | 105% | 104% | 97% | 96.9% | 100% | 84.5% | 98.4% | 95.5% | 109% | 112%
c1ccc(C(=NNc2nc3ccccc3o2)c2ccccn2)nc1 | 16.8% | 23% | 31.7% | 24.5% | 10.6% | 29.2% | -58% (active) | -8.29% (active) | 0.582% (active) | 25.2%
CC1(c2ccc(Br)cc2)NC(=O)NC1=O (stereo not given) | 106% | 106% | 99.3% | 105% | 97.2% | 103% | 104% | 101% | 100% | 112%
Oc1ccccc1/C=N/N=C/c1c(O)ccc2ccccc12 | 70.1% | 100% | 94.2% | 99.4% | 93.2% | 83.8% | 93.1% | 84.4% | 85.2% | 101%
CC1Cc2cc(F)ccc2-n2cccc21 (stereo not given) | 95% | 106% | 96.1% | 121% | 102% | 98.2% | 109% | 110% | 91.7% | 107%
COc1cc(/C=C/C(=O)c2ccc(F)cc2)ccc1OCCCCOc1cc2c(cc1OC)C(=O)N1CCCC1C=N2 (stereo not given) | -46.3% (active) | -49.3% (active) | -8.01% (active) | -35.3% (active) | -100% (active) | -38.3% (active) | -99.7% (active) | -86% (active) | -84.6% (active) | -42.1% (active)
O=C(/C=C/c1ccc(Cl)cc1)c1ccc(Cl)cc1 | 94.3% | 70.2% | 99% | 102% | 93.8% | 96.8% | 97.3% | 90.4% | 66.5% | 99.9%
O=C(CCCC(=O)Nc1ccc(Cn2nnc3cc(Cl)c(Cl)cc32)cc1)Nc1ccc(CN2N=NC3C=C(Cl)C(Cl)=CC32)cc1 (stereo not given) | 97.3% | 86.5% | 70.3% | 86.2% | 84.2% | 60.2% | 89.8% | 62.3% | 78.8% | 103%
c1ccc(-c2cn3ccnc3c(-c3ccc4ncn(C5CCCCC5)c4c3)n2)cc1 | 48.4% | 51.7% | 55.6% | 77.1% | 62.7% | 7.96% (active) | 63.5% | 34.4% | 60.4% | 82%
CCS(=O)(=O)N[C@@H]1O[C@H](COC(C)=O)C(OC(C)=O)[C@H](OC(C)=O)C1OC(C)=O (stereo not given in full) | 93.8% | 102% | 93.9% | 115% | 97.7% | 102% | 105% | 110% | 92.8% | 108%
CN1CCN(Cc2ccc(NC(=O)c3cncc(C#Cc4c(N)ncc5ccc(F)cc45)c3)cc2C(F)(F)F)CC1 | 25.9% | -60.1% (active) | 15.5% | 74.3% | 43.3% | 43.7% | -93.1% (active) | 22.8% | -8.63% (active) | -84.9% (active)
COc1ccc(/C=C/C(=O)/C=C/c2cc3ccccc3[nH]c2=O)cc1 | 75.3% | 3.66% (active) | 61.6% | 79.6% | 13.7% | 52.4% | 86.7% | 53.5% | -21% (active) | 79.6%
